# Rows were chosen to be rich in hits. Some 4.7% of all compounds tested hit in one or more screens of this group.
# TRHR enhancer = qHTS for Small Molecule Agonists and Allosteric Enhancers of Human TRH Receptor: Primary Screen for Enhancers. Thyrotropin-releasing hormone receptor (Homo sapiens), P34981. TRHR cells, fluo-8 calcium fluorescence, EC20 TRH enhancement. enhancement, % at 2 µM. actives 0.66% (n = 360,000). AID 493056, 2011; in the data active = enhancement above about 30%; note: 0% is about no effect
# Target sequence (P34981 whole entry, looked up): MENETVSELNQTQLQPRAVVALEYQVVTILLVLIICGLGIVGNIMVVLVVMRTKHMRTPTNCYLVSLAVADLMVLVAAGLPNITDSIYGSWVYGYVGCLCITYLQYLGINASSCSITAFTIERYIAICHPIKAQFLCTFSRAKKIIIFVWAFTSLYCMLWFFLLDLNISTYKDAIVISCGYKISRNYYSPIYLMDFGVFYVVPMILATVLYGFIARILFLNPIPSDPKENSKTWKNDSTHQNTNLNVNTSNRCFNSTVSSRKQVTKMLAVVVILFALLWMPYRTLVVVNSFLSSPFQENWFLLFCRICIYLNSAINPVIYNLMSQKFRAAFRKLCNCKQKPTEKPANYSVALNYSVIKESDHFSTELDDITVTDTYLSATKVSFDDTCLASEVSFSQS
#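 TRHR-expressing cells loaded with fluo-8 calcium dye were read kinetically (ex 480/em 530) during compound addition, then stimulated with an EC20 of TRH (10 nM final). Enhancement of the Gq-mediated intracellular calcium response was scored.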
# D1 antag = Antagonist of Human D 1 Dopamine Receptor: qHTS; activity change, negative = inhibition, % at 10 µM; HEK293 TREx D1 cells, calcium flux, dopamine EC80; stronger effect = lower value; actives 3.2% (n = 360,000); D(1A) dopamine receptor (Homo sapiens), P21728; in the data active = activity change below about -30%; note: % is set by controls: 0 for no effect and ±100 for the full control effect
#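 Kinetic fluorescence of a calcium dye serves as the read-out. D1-expressing Hek293 Trex cells, induced overnight at 30 C, are exposed to compound for 180 s before an EC80 dopamine addition, then read 180 s further.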
# D1 potentiator = Potentiators of Human D1 Dopamine Receptor: qHTS | D(1A) dopamine receptor (Homo sapiens), P21728 | HEK293 TREx D1 cells, calcium flux, dopamine EC20 potentiation | potentiation, % at 10 µM | actives 0.036% (n = 360,000) | AID 504651, 2011; in the data active = potentiation above about 30%; note: 0% is about no effect
# D1 agonist = Allosteric Agonists of the Human D1 Dopamine Receptor: qHTS; D(1A) dopamine receptor (Homo sapiens), P21728; HEK293 T-REx D1 cells, calcium flux, agonist mode; activation, % at 2 µM; actives 1% (n = 360,000); AID 504660, 2011; note: 0% is about no effect
#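 Tetracycline-induced HEK293 TREx D1 cells, force-coupled to calcium signalling, were dye-loaded with a no-wash calcium kit. Compound was pin-added after a 10 s baseline. Fluorescence was read kinetically at 1 cycle/s for 180 s, with calcium rises flagged as agonism.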
# TRHR agonist = qHTS for Small Molecule Agonists and Allosteric Enhancers of Human TRH Receptor: Primary Screen for Agonists; AID 493084, 2011; actives 0.18% (n = 360,000); TRHR cells, calcium flux fluo-8, FDSS agonist mode; activation, % at 2 µM; note: 0% is about no effect
#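 Read-out: compound-evoked intracellular calcium rise in TRHR cells, fluo-8 dye, kinetic FDSS fluorescence at 1 s/cycle following a 10-cycle baseline. Cells cultured overnight before dye loading (30 min–1.5 h, RT).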
# Active calls of the source: *; . = no result given; ! = a repeat was not active. Cut-off read from the data, not from the text of the source, unless noted: active = activation above about 30%; inactive = the rest.
SMILES,TRHR enhancer,D1 antag,D1 potentiator,D1 agonist,TRHR agonist
CC(C)(CO)Cc1cc(C(C)(C)C)c(O)c(C(C)(C)C)c1,21,22,-3,71*,-1
Cn1nc(C(=O)NCc2ccccc2Cl)c2c1-c1ccccc1S(=O)(=O)C2,-2,-31*!,1,3,-1
N#Cc1cc(C(=O)c2ccccc2O)cn(-c2nccs2)c1=O,30*,44,18,553*,292*
NC(=O)c1c(NC(=O)c2ccncc2)sc2c1CCCCCC2,5,-8,-9,37*,2
CC(C)CNc1nc(S(=O)(=O)c2ccccc2)c(Cl)s1,-12,-37*,-7,2,0
O=C(NCc1cccs1)c1nn(-c2ccccc2)nc1CO,-9,-18,-2,-1,0
CCOc1ccc2nc(N3CCC(C(=O)Nc4c(C)cccc4C)CC3)sc2c1,6,-56*,-2,-1,0
COc1ccccc1N1CCN(c2ncnc3onc(C)c23)CC1,28,-20,-4,5,0
O=C(c1ccc(Br)s1)N1CCN(Cc2ccc3c(c2)OCO3)CC1,-2,-35*,-4,0,-1
CNC(=S)N1CCN(c2ccc(Cl)c(Cl)c2)CC1,-1,-31*,-7,10,1
Cn1c(=O)c(=O)n(C)c2cc(S(=O)(=O)N3CCCC3C(=O)Nc3cccc(F)c3)ccc21 (stereo not drawn),5,-2,-1,0,0
Cc1ccc(S(=O)(=O)Nc2nccs2)cc1[N+](=O)[O-],25,-9,4,2,1
CCCn1c(-c2cccc(Br)c2)nc2ccccc21,3,-35*,-3,1,-3
COc1ccc2c(c1)c(=O)c(C(=O)c1ccccc1)cn2CC(=O)Nc1ccc2c(c1)OCO2,-2,8,-1,-2,0
CCCCCOC(=O)CSc1nc2sc3c(c2c(=O)n1Cc1ccccc1)CC(C)(CC)OC3 (stereo not drawn),0,-8,-1,9,1
CCN(CCCNc1ncnc2nc[nH]c12)c1cccc(C)c1,-3,-36*,-10,8,0
COc1ccc(S(=O)(=O)N2CCC(n3c(C)nc4cccnc43)CC2)cc1Cl,-2,-34*,-4,15,2
CSc1cccc(NC(=O)Nc2ccc(Cl)cc2)c1,-1,-33*,-9,13,1
COc1ccc(NS(=O)(=O)c2cccc(C(=O)NC3CCN(Cc4ccccc4)CC3)c2)cc1,12,-33*,0,2,1
Cc1cccc(NC(=S)NCCc2ccc3c(c2)OCCO3)c1C,1,-46*,-6,4,-1
Cc1c(C(=O)Nc2cc(F)cc(F)c2)cnn1-c1ccccc1,37*,-32*,-8,6,2
CCOc1cc(C(=O)Nc2ccc(-c3nc4ncccc4o3)cc2C)cc(OCC)c1OCC,-4,-6,4,1,-2
COc1cc([N+](=O)[O-])c(N2CCOCC2)c([N+](=O)[O-])c1OC,6,-34*,-9,9,-1
O=C(CCSc1ccc(Br)cc1)c1ccc(O)cc1,-9,-22,-2,1,0
COc1ccc(NC(=O)CN(C)C(=O)COc2ccccc2Cc2ccccc2)cc1,-1,-11,-4,5,0
SMILES,TRHR enhancer,D1 antag,D1 potentiator,D1 agonist,TRHR agonist
Cc1noc(/C=C/N(C)C)c1S(=O)(=O)N1CCC(C(=O)Nc2ccc(Cl)cc2)CC1,-5,-45*,-5,4,0
CN(CC(=O)NCc1ccco1)CC(=O)Nc1c(Cl)cccc1Cl,7,-10,.,3,0
CC(Oc1ccccc1)C(=O)Nc1ccc(C(N)=O)cc1 (stereo not drawn),24,-27,4,13,0
O=C(NCc1cccs1)C1CCCN1C(=O)Nc1ccccc1[N+](=O)[O-] (stereo not drawn),-4,9,-4,1,0
CNC(=O)NC(=O)C(NC1CCCc2ccccc21)c1ccccc1 (stereo not drawn),6,-33*,11,-1,-1
COCCCNc1nc2c(S(=O)(=O)c3ccccc3)nnn2c2ccc(Cl)cc12,-5,-16,-4,1,0
Cc1ccc(CSCCNC(=O)c2cccc([N+](=O)[O-])c2)cc1,8,-43*,-7,19,-1
Cc1csc2nc(COC(=O)c3ccc(NC(=O)C(C)C)cc3)cc(=O)n12,-3,-18,1,8,1
CC(=Nc1ccc(C)cc1C)c1sc2ccccc2c1O,0,-12,-6,21,5
CCC(C)c1ccccc1OCCn1ccnc1 (stereo not drawn),-5,-34*,-5,7,-1
O=S1(=O)c2ccccc2N(Cc2ccc(Cl)cc2)c2ccccc21,8,3,-4,32*,-1
Cc1ccc(N(CC(=O)Nc2cc(C)ccc2C)S(C)(=O)=O)cc1,-3,-38*,1,3,0
COc1cc(C(=O)Nc2ccc(C(=O)NCC3CCCO3)cc2)cc(OC)c1OC (stereo not drawn),4,-4,-1,2,0
COc1ccc(CC(=O)Nc2c(C(=O)N3CCN(c4ccccc4OC)CC3)oc3ccccc23)cc1OC,-14,-6,-4,3,0
CN1CCN(C(=O)CCN2C(=O)/C(=C\c3ccc(Cl)cc3)SC2=S)CC1,1,-43*,-3,16,1
COc1ccccc1C(=O)NNC(=S)NC(=O)c1ccco1,1,-7,-1,50*,6
COc1ccc(NS(=O)(=O)c2cccc(NC(=O)c3ccccn3)c2)cc1,-1,-9,-5,13,0
CN(C(=O)c1ccccc1C(=O)OCC(=O)NCc1ccccc1)C1CCCCC1,3,-35*,-3,1,0
CC(Oc1ccc(F)cc1)C(=O)Nc1cccc(-c2nn[nH]n2)c1 (stereo not drawn),0,-7,-3,4,0

# Compound activity: PubChem BioAssay, National Center for Advancing Translational Sciences (NCATS)
